The full list was thinned out, with hits kept by preference.
Pf Dd2 inh = qHTS Primary assay for Inhibitors of Plasmodium falciparum Dd2 growth in vitro | actives 4.3% (n = 120,000) | Potency, µM (doses to about 28.9 µM), for the others: top-dose activity, negative = inhibition, hits mostly inhibitors | P. falciparum Dd2 growth, SYBR Green, 72 h; active = well fitted inhibition curve with a large enough effect;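 note: plate controls were DMSO vehicle for no effect and reference drug for full effect; nearly all actives have a fitted effect of over 65% in size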
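Infected erythrocytes (Dd2, 0.3% parasitemia, 2.5% hematocrit final) are added to compound in RPMI-1640/Albumax II medium, grown 72 h at 37C in low oxygen, then lysed with saponin/Triton-X containing SYBR Green and read by fluorescence.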
Numbers without * were called inactive; i = inactive; [ ] = remark or other dose. Potency is the fitted concentration of half-maximal effect.

SMILES	Pf Dd2 inh
COCCN(CCOC)S(=O)(=O)c1ccc(C(=O)Nc2sc3c(c2C(=O)OC)CCN(C)C3)cc1	11µM*
CCS(=O)(=O)NCC1(COCCOC)C[C@@H](O)[C@@H](O)C1 (stereo partly specified)	-18%[44.1 µM]
COc1cc2c(cc1OC)C(COc1ccc3c(C)cc(=O)oc3c1)N(C(=O)c1ccc(C)c(C)c1)CC2 (stereo unspecified)	5µM*
Cc1cc(C)n(CCc2nc3c4ccccc4nc(SCc4ccc(F)cc4)n3n2)n1	-8%
COc1ccc(CNC(=O)c2ccc3c(c2)N(Cc2ccccc2)C(=O)c2ccccc2S3=O)cc1 (stereo unspecified)	44%
Cc1ccc([S+](=O)([O-])N(C)Cc2ccc(-c3ccccc3)cc2)cc1	-9%
Cc1ccc(CNC(=O)N2CCC(N3C(=O)C4(CCCCC4)C3c3ccncc3)CC2)cc1 (stereo unspecified)	11µM*
O=C(NC1CC1)c1ccccc1OC1CN(Cc2cccc(C(F)(F)F)c2)C1	-24%
c1ccc2ncc(CN3CC[C@H](c4nc5ccccc5[nH]4)C3)cc2c1	11µM*
CCOC(=O)c1c(C)[nH]c(CCC(=O)NCCCN2CCN(c3ccc(F)cc3)CC2)c1C	-17%
COCCn1ncc(N2CCCC(CC(=O)NCc3ccc(F)cc3F)C2)cc1=O (stereo unspecified)	12%
Cc1ccc(NC(=O)Cn2c(N3CCN(c4ccccc4)CC3)nc(C)cc2=O)c(C)c1	-8%
COc1ccccc1C(=O)N1CC[C@H]2COC(=O)N2c2cc(C)ccc2C1	2%[44.1 µM]
NCCC[C@@H](N)C(=O)N1CCC2(CCC(=O)N(Cc3ccccc3)C2)CC1	11%
NCc1ccccc1-c1ccc(OC(F)(F)F)cc1	11µM*
COc1ccc(C(=O)NCC(=O)N2CCCCCNC(=O)CC2c2ccccc2)cc1F (stereo unspecified)	-4%
Cc1ccc(-c2noc(CCCC(=O)N3CCc4nc5cc(-c6ccccc6)[nH]n5c(=O)c4C3)n2)cc1	15%[5.79 µM]
CCc1cccc(NC(=O)C2CCN(C(=O)c3ncn4c3COC(c3ccccc3)C4)CC2)c1 (stereo unspecified)	-13%
O=C1NC2(CCCN(C(=O)c3cccnc3)C2)Oc2ccccc21 (stereo unspecified)	0%[44.1 µM]
Cc1cn2nc(C(=O)NCc3ccccn3)cc2c(N2CCCC2)n1	-8%
COc1cccc(NC(=O)c2ccc3c(c2)NC(C)(COCCN(C)C)CO3)c1 (stereo unspecified)	-9%[44.1 µM]
Cc1ccc(-c2nnc(Nc3ccc(O)cc3)c3ccccc23)cc1S(=O)(=O)N1CCCCC1	10µM*
c1cc(-c2nc(CC3CCNC3)no2)ccn1 (stereo unspecified)	i
COc1ccc(NC(=O)c2c(OC)cc(=O)n3c2CCCC3)cc1OC	i
COCC1CN(C(C)=O)CC12CCN(S(=O)(=O)c1cccs1)CC2 (stereo unspecified)	-5%
SMILES	Pf Dd2 inh
O=C(CCS(=O)(=O)c1cc(Br)cc2c1N(C(=O)C1CC1)CC2)N1CCN(c2cccc(C(F)(F)F)c2)CC1	10µM*
O=C1CCC2(CCN(c3nc4ccccc4s3)CC2)CN1Cc1cccnc1	-23%
Cc1cccc(-n2cc(CN3CC[C@H](CO)[C@@H](O)C3)cn2)c1	-23%
Cc1ccc(C(=O)N2CCC3(CC2)NC(=O)N(Cc2ccccc2)C3=O)cc1	41%
CCOC(=O)C1CCCN(S(=O)(=O)c2cc(Br)cc3c2N(C(C)=O)CC3)C1 (stereo unspecified)	21%
CC1=C[C@@H](CNS(=O)(=O)c2cccs2)[C@H](C(C)C)C[C@H]1CC(=O)NCc1ccc(C#N)cc1	i
C[C@H](O)c1onc(-c2ccccc2)c1C(=O)N1CCN(C)CC1	-13%[44.1 µM]
COc1ccccc1N1CCN(C(=O)c2cn[nH]c2-n2cnnn2)CC1=O	-12%
CNc1nccc(N2CCC(CC(=O)NCCCOC(C)C)CC2)n1	i
CCCC(=O)N1CCc2cc(OC)c(OC)cc2C1COc1ccc(C(=O)OC)cc1 (stereo unspecified)	10µM*
COc1ccc(CN2CC[C@H]3COC(=O)N3c3cc(F)ccc3C2)cc1	i
O=S(=O)(c1ccc(F)cc1)N1CCCC(Cc2noc(-c3cccnc3)n2)C1 (stereo unspecified)	i
Cc1ccc2nc(-c3ccc(C)c(NC(=O)CSc4ccc(Cl)cc4)c3)oc2c1	0%
CSc1ccc(/C=C/c2nc3ccccc3c(=O)n2-c2cccc(Cl)c2C)cc1	i
O=C1NC2(CCN(C(=O)C3CCCC3)CC2)COc2ccccc21	-19%[44.1 µM]
Cc1cccc(C(C(=O)N2CCC(CCn3ccnc3C)CC2)N(C)C)c1 (stereo unspecified)	7.9µM*
COCCN1C(=O)c2ccccc2C(C(=O)Nc2nc3ccccc3s2)C12CCCC2 (stereo unspecified)	6.3µM*
COc1cccc(C(=O)NCc2nnc3c(-c4nc(C)no4)cccn23)c1	-30%
CCC1c2nccn2CCCN1C(=O)c1ccc2c(c1)OCO2 (stereo unspecified)	-20%
Cc1ccc(C)c(CN2C(=O)CSc3ccc(C(=O)NCc4ccccc4)cc32)c1	-14%
O=C(NCC(c1cccnc1)N1CCOCC1)C(=O)Nc1ccc(F)cc1 (stereo unspecified)	9%

Screening results deposited in PubChem by National Center for Advancing Translational Sciences (NCATS).
